Laboratory results from PMC7862700, “An all-to-all approach to the identification of sequence-specific readers for epigenetic DNA modifications on cytosine”.

Tests used:
Assay in all cases: DAPPL (digital affinity profiling via proximity ligation, sequencing); 10 mM Tris-HCl pH 7.5, 50 mM NaCl, 1 mM DTT, 4% glycerol, room temperature, 30 min; GST-TFs on glutathione beads, 16-mer random dsDNA library, 0.1% formaldehyde crosslink after washing; high values mean tight binding
FEV = molecular target: T1, FEV (Homo sapiens, UniProt Q99581 1-238); conditions: protein: recombinant; tags: N-terminal GST; dsDNA, one strand shown
T1 sequence: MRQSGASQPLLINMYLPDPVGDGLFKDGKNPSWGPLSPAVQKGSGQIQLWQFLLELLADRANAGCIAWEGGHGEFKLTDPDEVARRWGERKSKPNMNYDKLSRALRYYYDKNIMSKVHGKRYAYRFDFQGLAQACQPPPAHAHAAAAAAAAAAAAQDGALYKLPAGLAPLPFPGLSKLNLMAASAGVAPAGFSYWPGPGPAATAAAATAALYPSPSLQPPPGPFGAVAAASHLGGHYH
Procedure, shortened: (§1)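 Each value of binding signal is a hexamer's read frequency for a factor divided by the same hexamer's frequency in the tag-only sample. Barcoded, bead-captured GST fusions of human transcription factors made in yeast were pooled with that sample and incubated with 200 nmole of a random double-stranded 16-mer DNA library in Tris/NaCl/DTT/glycerol buffer at room temperature for 30 min. Washing, 0.1% formaldehyde crosslinking, proximity ligation, PCR and Illumina NextSeq500 sequencing followed.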

ETV5 = ETV5 (Homo sapiens, UniProt P41161 1-510); conditions: protein: recombinant; tags: N-terminal GST; dsDNA, one strand shown
Procedure, shortened: as §1

HSF1 = HSF1 (Homo sapiens, UniProt Q00613 1-529); conditions: protein: recombinant; tags: N-terminal GST; chain copies: 3; dsDNA, one strand shown
Procedure, shortened: as §1

SPIC = molecular target: T2, SPIC (Homo sapiens, UniProt Q8N5J4 1-248); conditions: protein: recombinant; tags: N-terminal GST; dsDNA, one strand shown
T2 sequence: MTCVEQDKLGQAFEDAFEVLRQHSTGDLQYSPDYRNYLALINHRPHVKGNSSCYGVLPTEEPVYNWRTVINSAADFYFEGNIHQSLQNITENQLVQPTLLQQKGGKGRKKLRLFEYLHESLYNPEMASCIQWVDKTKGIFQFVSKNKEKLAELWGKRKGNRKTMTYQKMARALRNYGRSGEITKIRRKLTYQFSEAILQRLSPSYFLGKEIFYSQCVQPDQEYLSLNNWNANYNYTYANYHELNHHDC
Procedure, shortened: as §1

ELF4 = ELF4 (Homo sapiens, UniProt Q99607 1-663); conditions: protein: recombinant; tags: N-terminal GST; dsDNA, one strand shown
Procedure, shortened: as §1

ELK4 = molecular target: T3, ELK4 (Homo sapiens, UniProt P28324-2 1-405); conditions: protein: recombinant; tags: N-terminal GST; dsDNA, one strand shown
T3 sequence: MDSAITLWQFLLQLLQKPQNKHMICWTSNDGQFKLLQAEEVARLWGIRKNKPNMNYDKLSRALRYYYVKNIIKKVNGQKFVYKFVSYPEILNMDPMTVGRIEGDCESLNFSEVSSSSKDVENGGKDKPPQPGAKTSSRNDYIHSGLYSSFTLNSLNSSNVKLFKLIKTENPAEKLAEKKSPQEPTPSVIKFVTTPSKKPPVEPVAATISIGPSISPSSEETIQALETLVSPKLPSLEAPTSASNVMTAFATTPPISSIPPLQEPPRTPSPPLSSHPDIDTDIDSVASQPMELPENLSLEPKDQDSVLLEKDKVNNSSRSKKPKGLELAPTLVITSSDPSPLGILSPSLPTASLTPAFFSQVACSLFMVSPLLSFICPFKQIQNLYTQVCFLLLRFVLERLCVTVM
Procedure, shortened: as §1

ETV2 = molecular target: T4, ETV2 (Homo sapiens, UniProt O00321 1-342); conditions: protein: recombinant; tags: N-terminal GST; dsDNA, one strand shown
T4 sequence: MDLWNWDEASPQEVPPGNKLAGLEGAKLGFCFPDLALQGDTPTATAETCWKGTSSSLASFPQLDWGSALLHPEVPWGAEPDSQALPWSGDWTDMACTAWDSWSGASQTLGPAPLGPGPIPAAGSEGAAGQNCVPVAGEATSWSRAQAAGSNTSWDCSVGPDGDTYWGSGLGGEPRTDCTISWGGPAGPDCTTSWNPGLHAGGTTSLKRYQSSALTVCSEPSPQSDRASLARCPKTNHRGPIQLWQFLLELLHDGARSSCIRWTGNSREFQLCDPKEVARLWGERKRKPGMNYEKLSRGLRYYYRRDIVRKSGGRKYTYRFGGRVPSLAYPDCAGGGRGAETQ
Procedure, shortened: as §1

ELF3 = molecular target: T5, ELF3 (Homo sapiens, UniProt P78545 1-371); conditions: protein: recombinant; tags: N-terminal GST; dsDNA, one strand shown
T5 sequence: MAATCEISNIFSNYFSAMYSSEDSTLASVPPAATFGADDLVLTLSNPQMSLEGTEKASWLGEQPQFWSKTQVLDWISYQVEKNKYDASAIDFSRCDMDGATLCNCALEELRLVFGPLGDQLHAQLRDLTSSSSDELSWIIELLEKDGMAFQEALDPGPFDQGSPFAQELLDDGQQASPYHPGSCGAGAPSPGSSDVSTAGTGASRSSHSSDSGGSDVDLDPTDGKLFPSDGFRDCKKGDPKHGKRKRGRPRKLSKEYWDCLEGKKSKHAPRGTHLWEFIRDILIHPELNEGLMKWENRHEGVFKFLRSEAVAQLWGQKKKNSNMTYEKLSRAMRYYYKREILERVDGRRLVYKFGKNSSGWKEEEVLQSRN
Procedure, shortened: as §1

CRX = CRX (Homo sapiens, UniProt O43186 1-299); conditions: protein: recombinant; tags: N-terminal GST; dsDNA, one strand shown
Procedure, shortened: as §1

ETV1 = ETV1 (Homo sapiens, UniProt P50549 1-477); conditions: protein: recombinant; tags: N-terminal GST; dsDNA, one strand shown
Procedure, shortened: as §1

ERF = molecular target: T6, ERF (Homo sapiens, UniProt P50548 1-548); conditions: protein: recombinant; tags: N-terminal GST; dsDNA, one strand shown
T6 sequence: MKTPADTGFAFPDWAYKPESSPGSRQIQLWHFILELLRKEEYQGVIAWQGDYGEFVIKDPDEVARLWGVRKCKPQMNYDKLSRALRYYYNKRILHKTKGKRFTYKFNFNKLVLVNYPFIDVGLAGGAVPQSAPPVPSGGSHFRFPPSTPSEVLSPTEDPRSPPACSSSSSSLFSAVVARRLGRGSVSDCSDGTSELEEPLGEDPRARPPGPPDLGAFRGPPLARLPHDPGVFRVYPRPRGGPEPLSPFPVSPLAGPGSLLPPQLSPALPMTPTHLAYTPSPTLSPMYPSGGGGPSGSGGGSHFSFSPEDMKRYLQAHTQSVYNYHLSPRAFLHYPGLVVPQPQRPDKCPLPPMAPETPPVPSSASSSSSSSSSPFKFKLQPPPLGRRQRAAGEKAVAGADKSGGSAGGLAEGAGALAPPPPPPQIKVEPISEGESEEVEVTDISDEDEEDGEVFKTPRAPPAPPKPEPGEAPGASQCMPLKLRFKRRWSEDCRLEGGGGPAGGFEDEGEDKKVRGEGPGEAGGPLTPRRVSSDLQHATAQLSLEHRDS
Procedure, shortened: as §1

ETV3L = molecular target: T7, ETV3L (Homo sapiens, UniProt Q6ZN32 1-361); conditions: protein: recombinant; tags: N-terminal GST; dsDNA, one strand shown
T7 sequence: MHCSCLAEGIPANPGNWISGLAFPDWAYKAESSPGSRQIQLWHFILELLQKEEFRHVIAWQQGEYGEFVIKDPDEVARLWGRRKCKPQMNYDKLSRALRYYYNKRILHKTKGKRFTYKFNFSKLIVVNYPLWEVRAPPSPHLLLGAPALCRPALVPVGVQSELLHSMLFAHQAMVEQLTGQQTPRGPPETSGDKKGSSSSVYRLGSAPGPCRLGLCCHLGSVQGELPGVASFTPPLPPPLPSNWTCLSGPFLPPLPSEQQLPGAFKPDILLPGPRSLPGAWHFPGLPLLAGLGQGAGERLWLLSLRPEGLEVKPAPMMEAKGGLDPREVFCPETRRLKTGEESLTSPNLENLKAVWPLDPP
Procedure, shortened: as §1

ETS2 = molecular target: T8, ETS2 (Homo sapiens, UniProt P15036 1-469); conditions: protein: recombinant; tags: N-terminal GST; dsDNA, one strand shown
T8 sequence: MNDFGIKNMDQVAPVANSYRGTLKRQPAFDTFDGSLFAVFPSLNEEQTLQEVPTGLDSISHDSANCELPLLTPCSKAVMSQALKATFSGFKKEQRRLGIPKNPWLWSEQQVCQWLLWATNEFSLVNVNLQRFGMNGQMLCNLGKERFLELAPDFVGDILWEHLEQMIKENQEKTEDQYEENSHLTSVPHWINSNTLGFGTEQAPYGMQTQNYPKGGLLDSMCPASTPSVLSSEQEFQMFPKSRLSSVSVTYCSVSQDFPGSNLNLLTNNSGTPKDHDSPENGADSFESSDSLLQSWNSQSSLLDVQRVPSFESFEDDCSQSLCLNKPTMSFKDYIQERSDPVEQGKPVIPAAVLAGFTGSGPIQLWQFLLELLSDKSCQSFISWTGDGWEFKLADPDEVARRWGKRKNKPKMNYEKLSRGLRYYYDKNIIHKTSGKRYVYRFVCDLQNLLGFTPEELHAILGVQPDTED
Procedure, shortened: as §1

SPDEF = molecular target: T9, SPDEF (Homo sapiens, UniProt O95238 1-335); conditions: protein: recombinant; tags: N-terminal GST; dsDNA, one strand shown
T9 sequence: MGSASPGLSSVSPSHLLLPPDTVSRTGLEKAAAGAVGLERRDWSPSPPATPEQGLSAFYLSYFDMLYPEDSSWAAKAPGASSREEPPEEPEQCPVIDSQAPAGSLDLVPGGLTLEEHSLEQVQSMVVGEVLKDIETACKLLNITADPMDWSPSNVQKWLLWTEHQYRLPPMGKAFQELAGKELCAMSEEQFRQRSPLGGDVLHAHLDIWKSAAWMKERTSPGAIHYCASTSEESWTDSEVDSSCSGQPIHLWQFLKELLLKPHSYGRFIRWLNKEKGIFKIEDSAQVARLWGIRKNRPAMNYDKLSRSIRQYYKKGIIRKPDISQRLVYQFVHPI
Procedure, shortened: as §1

ETV7 = molecular target: T10, ETV7 (Homo sapiens, UniProt Q9Y603 1-341); conditions: protein: recombinant; tags: N-terminal GST; dsDNA, one strand shown
T10 sequence: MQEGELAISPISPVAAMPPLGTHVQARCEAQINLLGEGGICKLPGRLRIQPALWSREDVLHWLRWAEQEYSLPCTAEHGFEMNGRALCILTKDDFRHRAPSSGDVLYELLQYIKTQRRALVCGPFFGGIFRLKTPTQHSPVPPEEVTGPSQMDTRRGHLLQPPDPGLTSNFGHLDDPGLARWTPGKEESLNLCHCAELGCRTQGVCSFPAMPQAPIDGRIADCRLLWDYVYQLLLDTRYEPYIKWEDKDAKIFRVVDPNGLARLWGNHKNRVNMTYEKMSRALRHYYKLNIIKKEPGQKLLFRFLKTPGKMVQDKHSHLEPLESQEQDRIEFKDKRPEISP
Procedure, shortened: as §1

ELF5 = molecular target: T11, ELF5 (Homo sapiens, UniProt Q9UKW6-2 1-255); conditions: protein: recombinant; tags: N-terminal GST; dsDNA, one strand shown
T11 sequence: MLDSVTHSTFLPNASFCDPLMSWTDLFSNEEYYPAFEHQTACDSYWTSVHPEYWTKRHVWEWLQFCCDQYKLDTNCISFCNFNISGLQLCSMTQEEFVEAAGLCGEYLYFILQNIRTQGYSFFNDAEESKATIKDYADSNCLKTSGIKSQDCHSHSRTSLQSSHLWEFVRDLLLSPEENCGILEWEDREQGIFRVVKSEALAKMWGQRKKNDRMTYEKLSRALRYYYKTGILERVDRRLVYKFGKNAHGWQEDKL
Procedure, shortened: as §1

ETV3 = molecular target: T12, ETV3 (Homo sapiens, UniProt P41162-2 1-143); conditions: protein: recombinant; tags: N-terminal GST; dsDNA, one strand shown
T12 sequence: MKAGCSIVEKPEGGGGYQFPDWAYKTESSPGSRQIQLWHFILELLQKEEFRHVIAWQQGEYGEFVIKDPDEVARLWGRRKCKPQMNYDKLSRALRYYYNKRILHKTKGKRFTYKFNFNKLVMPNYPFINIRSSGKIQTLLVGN
Procedure, shortened: as §1

ETV6 = ETV6 (Homo sapiens, UniProt P41212 1-452); conditions: protein: recombinant; tags: N-terminal GST; dsDNA, one strand shown
Procedure, shortened: as §1

ETV1, sequence (P50549 whole entry): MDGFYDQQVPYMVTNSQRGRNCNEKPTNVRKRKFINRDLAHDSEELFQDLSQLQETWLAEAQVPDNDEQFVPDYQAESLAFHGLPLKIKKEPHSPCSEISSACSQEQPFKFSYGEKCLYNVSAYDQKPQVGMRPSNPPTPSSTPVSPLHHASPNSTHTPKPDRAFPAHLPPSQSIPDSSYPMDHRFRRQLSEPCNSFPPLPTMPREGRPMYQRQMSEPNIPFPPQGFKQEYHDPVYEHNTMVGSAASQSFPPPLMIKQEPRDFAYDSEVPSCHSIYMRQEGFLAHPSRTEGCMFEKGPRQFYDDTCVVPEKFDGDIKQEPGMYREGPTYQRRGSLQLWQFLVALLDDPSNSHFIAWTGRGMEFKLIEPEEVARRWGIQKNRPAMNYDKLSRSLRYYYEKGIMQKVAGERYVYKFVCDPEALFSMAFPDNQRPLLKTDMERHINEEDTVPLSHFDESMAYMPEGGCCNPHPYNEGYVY
CRX, sequence (O43186 whole entry): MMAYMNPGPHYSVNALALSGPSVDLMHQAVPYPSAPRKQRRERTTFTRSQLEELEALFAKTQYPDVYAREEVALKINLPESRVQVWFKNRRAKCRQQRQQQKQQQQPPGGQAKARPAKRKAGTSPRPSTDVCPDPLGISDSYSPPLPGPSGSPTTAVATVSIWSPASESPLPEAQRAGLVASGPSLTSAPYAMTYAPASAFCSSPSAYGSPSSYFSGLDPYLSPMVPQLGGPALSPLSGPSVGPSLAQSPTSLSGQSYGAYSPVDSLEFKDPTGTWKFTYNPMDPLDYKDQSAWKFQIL
ETV6, sequence (P41212 whole entry): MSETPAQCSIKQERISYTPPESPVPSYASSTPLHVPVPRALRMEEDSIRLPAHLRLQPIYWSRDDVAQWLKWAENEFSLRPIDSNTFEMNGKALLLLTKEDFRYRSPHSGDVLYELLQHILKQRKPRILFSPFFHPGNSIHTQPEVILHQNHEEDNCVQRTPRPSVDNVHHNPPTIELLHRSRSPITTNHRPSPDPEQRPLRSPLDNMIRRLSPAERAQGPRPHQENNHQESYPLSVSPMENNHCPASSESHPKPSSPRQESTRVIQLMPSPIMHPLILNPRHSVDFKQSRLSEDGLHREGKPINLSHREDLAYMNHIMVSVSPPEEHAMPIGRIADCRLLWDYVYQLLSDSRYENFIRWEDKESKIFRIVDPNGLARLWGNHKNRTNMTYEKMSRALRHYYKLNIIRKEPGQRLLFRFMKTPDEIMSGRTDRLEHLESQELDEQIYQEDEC
HSF1, sequence (Q00613 whole entry): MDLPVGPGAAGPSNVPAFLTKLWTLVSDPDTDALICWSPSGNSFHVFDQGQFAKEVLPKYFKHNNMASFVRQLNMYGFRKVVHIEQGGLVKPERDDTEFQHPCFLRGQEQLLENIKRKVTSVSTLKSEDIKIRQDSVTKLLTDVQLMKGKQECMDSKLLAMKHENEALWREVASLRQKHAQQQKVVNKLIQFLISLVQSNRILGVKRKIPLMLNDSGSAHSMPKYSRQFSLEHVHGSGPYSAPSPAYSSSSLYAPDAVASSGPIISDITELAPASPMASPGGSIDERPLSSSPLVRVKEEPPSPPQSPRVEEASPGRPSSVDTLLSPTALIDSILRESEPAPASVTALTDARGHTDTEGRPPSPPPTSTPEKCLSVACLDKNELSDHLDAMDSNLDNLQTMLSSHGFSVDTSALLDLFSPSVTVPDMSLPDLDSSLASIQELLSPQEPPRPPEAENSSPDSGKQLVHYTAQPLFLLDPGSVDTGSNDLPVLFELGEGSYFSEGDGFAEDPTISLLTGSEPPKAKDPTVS
ELF4, sequence (Q99607 whole entry): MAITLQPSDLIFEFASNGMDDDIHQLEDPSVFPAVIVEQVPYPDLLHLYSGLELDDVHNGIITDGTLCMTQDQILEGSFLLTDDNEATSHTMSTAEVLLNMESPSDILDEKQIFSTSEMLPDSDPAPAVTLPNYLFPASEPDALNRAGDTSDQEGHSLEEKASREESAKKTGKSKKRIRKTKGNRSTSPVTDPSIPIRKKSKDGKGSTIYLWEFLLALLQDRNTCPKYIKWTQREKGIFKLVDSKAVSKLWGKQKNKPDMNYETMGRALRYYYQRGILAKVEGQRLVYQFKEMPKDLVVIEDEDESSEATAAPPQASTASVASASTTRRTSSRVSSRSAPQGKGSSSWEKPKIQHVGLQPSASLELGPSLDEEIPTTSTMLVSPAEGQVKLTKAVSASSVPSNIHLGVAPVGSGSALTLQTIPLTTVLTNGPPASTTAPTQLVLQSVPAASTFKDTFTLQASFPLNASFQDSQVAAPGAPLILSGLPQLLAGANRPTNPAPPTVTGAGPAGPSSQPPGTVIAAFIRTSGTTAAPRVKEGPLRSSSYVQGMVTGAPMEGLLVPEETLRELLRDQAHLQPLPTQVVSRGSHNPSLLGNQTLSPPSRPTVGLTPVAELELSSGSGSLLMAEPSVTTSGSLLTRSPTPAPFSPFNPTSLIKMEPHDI
ETV5, sequence (P41161 whole entry): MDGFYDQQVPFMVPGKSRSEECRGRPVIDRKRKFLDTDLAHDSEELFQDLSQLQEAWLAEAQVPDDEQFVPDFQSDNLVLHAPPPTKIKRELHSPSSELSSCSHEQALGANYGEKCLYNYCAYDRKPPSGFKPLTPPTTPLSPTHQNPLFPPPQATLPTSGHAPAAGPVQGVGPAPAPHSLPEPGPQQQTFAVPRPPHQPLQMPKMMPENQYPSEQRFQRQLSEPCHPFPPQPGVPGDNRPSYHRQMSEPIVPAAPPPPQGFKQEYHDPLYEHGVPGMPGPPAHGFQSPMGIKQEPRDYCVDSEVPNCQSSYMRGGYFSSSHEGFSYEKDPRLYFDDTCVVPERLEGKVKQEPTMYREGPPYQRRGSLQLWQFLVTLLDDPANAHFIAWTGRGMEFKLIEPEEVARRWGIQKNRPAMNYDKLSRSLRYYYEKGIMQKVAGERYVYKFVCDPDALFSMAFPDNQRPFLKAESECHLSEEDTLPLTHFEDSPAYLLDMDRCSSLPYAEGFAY

AAATGC
binding signal (FEV): 1.35 fold enrichment (6-mer frequency, TF over GST control)
binding signal (ETV5): 1.34 fold enrichment (6-mer frequency, TF over GST control)
binding signal (HSF1): 1.09 fold enrichment (6-mer frequency, TF over GST control)
binding signal (SPIC): 1.13 fold enrichment (6-mer frequency, TF over GST control)
binding signal (ELF4): 1.23 fold enrichment (6-mer frequency, TF over GST control)
binding signal (ELK4): 1.37 fold enrichment (6-mer frequency, TF over GST control)
binding signal (ETV2): 1.23 fold enrichment (6-mer frequency, TF over GST control)
binding signal (ELF3): 1.35 fold enrichment (6-mer frequency, TF over GST control)
binding signal (CRX): 1.19 fold enrichment (6-mer frequency, TF over GST control)
binding signal (ETV1): 1.26 fold enrichment (6-mer frequency, TF over GST control)
binding signal (ERF): 1.27 fold enrichment (6-mer frequency, TF over GST control)
binding signal (ETV3L): 1.26 fold enrichment (6-mer frequency, TF over GST control)
binding signal (ETS2): 1.25 fold enrichment (6-mer frequency, TF over GST control)
binding signal (SPDEF): 1.3 fold enrichment (6-mer frequency, TF over GST control)
binding signal (ETV7): 1.34 fold enrichment (6-mer frequency, TF over GST control)
binding signal (ELF5): 1.33 fold enrichment (6-mer frequency, TF over GST control)
binding signal (ETV3): 1.18 fold enrichment (6-mer frequency, TF over GST control)
binding signal (ETV6): 1.35 fold enrichment (6-mer frequency, TF over GST control)
